From PubChem BioAssay come the findings set out here.

Molecules are shown by their SMILES. Active and inactive are the calls of the source.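 The calls were made as follows: active = RAM network inhibition above 8.4% in each of two replicates, 3 SD over the compound average; inconclusive = above 8.4% inhibition in only one replicate; inactive = 8.4% inhibition or less in each replicate.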

A short description of this assay: RAM signaling pathway blockade in yeast – S. cerevisiae, Pdr1DBD-CYC8 efflux-inhibited sensitized strain, primary screen (AID 1298).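 Also: 0% = DMSO untreated cells without growth and 100% = 10 µM 1-NA-PP1 full growth; higher means more yeast growth rescued from 5-FOA killing.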 The conditions noted are these: S. cerevisiae cbk1-as DSE1-URA3 strain, 5-FOA growth OD615, 2 d; at 50 µM; hits give high values.
As to `Cn1c(Cn2c(=O)sc3ccccc32)nnc1SCC(=O)NCc1ccco1`, the RAM network inhibition was 6.92% (inactive).
As to `CCOC(=O)N1CCN(C(=O)c2ccccc2NC(=O)COc2ccccc2C)CC1`, the RAM network inhibition was 5.67% (inactive).
On to `CCCCS(=O)(=O)/C=C\C=C/S(=O)(=O)CCCC`, for which the RAM network inhibition was -3.06% (inactive).
Consider `CC(=O)Oc1c2occc2cc2ccc(=O)oc12`, for which the RAM network inhibition was -1.95% (inactive).
For the molecule `COc1ccc(Br)cc1C1CC(=O)N2CN(Cc3ccccc3)CSC2=C1C#N` (stereo not given), the RAM network inhibition is 4.51% (inactive).
The figure for `Cc1nn(-c2ccccc2)c2c1C(c1ccccc1)C(C#N)=C(N)O2` (stereo not given) is 10.5% (inactive).
In the case of `COc1ccc2cc(CCNC(=O)C3CCCC3)c(=O)[nH]c2c1`, the RAM network inhibition is 0.21% (inactive).
The figure for `COc1ccc2nc(NC(=O)C3COc4ccccc4O3)sc2c1` (stereo not given) is 2.86% (inactive); for `O=C(CSCC(=O)N1CCOCC1)Nc1nc(-c2ccc3c(c2)OCO3)cs1` it is 6.38% (inactive).
With `COC(=O)c1c(C(=O)OC)c2n(c1C)Cc1ccccc1C2`, the RAM network inhibition is 1.43% (inactive).
`CC(=O)Nn1cc2c(=O)n(C)c(=O)n(C)c2c1`: the RAM network inhibition was 1.13% (inactive).
For `O=C(NCCc1ccccc1)c1ccc(Br)o1`, the RAM network inhibition was 1.44% (inactive).
The figure for `O=C(O)CN(Cc1ccco1)S(=O)(=O)c1ccccc1` is 2.35% (inactive).
With `CC1CN(CCC(=O)Nc2ccc3c(c2)CCC3)CC(C)O1` (stereo not given), the RAM network inhibition is 6.16% (inactive).
The result for `Cc1cc(C)n2nc(SCC(=O)Nc3ccc(F)cc3)nc2n1` reads -0.94% (inactive); that for `COCCNC(=O)CN(c1cc(C(F)(F)F)ccc1Cl)S(C)(=O)=O`, 0.87% (inactive).
The figure for `CCN(CC)S(=O)(=O)c1cc(C(=O)Nc2ccc(Cl)cn2)ccc1C` is -0.26% (inactive).
Consider `O=C(CCNS(=O)(=O)c1cccc2nsnc12)NCCc1ccccc1`, for which the RAM network inhibition was 1.2% (inactive).
Consider `Clc1ccccc1CSc1nnc(-c2cccnc2)n1Cc1ccco1`, for which the RAM network inhibition is 4.7% (inactive).
With `COc1ccc(-c2nnc(SCC(=O)NC(C)c3ccccc3)o2)cc1OC` (stereo not given), the RAM network inhibition is 1.77% (inactive).
With `O=c1c2ccccc2ncn1-c1ccc2c(c1)OCCO2`, the RAM network inhibition is 0.78% (inactive).
With `CC(=O)Nc1ccc(NC2(C)C(=O)c3ccccc3C2=O)cc1`, the RAM network inhibition was 1.23% (inactive).
Turning to `C=CCNC(=O)COc1ccc(Br)cc1Cl`, the RAM network inhibition was 9.74% (inactive).
As for `COc1ccccc1N1CCN(Cc2cc(Br)c(O)c3ncccc23)CC1`, the RAM network inhibition was -1.73% (inactive).
As to `O=C(CNC(=O)c1cnccn1)Nc1ccc(F)c(F)c1F`, the RAM network inhibition is 7.87% (inactive).
On to `CCCC(=O)c1ccc(N2CCOCC2)c(F)c1`, for which the RAM network inhibition was 0.58% (inactive).
The figure for `O=C(NCc1ccc(Cl)c(Cl)c1)c1ccco1` is 3.74% (inactive).
Regarding `O=C(NCC1CCCO1)C1CC(=O)N(c2ccc(F)c(Cl)c2)C1` (stereo not given), the RAM network inhibition was 5.33% (inactive).
The figure for `COC(=O)CCC(=O)Nc1ccc(NC(=O)CCC(=O)OC)cc1` is 0.97% (inactive); for `CCc1c(C)nc2[nH]nc(-c3ccccc3)n2c1=O` it is 4.8% (inactive).
The figure for `COC(=O)C1=CN(CC2CCCO2)C=C(C(=O)OC)C1c1ccsc1` (stereo not given) is 4.53% (inactive); for `COc1cccc(-n2c(Cc3cc(=O)[nH]c(=O)[nH]3)nnc2SCC(=O)N2CCCCC2)c1` it is 5.28% (inactive); for `CCOc1ccc(N(CC(=O)Nc2nccs2)S(=O)(=O)c2c(C)noc2C)cc1` it is 8.94% (inactive).
As for `CC(Oc1ccc(Cl)cc1Cl)C(=O)NCCN1CCOCC1` (stereo not given), the RAM network inhibition was 1.53% (inactive).
Turning to `Nc1nonc1C(=O)NCCc1ccccc1`, the RAM network inhibition is -0.76% (inactive).
`CCCCn1c(CN2CCN(C(=O)c3ccco3)CC2)nc2c1c(=O)n(C)c(=O)n2C`: the RAM network inhibition is 2.15% (inactive).
The result for `COc1ccc(CCNC(=O)CCNS(=O)(=O)c2cccc3nsnc23)cc1OC` reads 1.25% (inactive).
The figure for `CC(=O)Nc1cc2c(cc1C(=O)c1ccccc1)OCCO2` is 0.89% (inactive); for `Cc1cc(C)c2c3c(c(-c4ccccc4)n2n1)c(=O)n(C)c(=O)n3C` it is 5.77% (inactive).
The figure for `CCOC(=O)NC(Nc1cc(C)ccn1)(C(F)(F)F)C(F)(F)F` is -1.18% (inactive).
